According to the supplement of paper PMC10849652:
Targets with a hit are over-represented here; the source holds about 7,900 in all. About 0.6% of all pairs of compound and target were hits. A number with no mark means an inactive call.

How the values were obtained:
Experiment in all cases: log2 fold change, soluble protein after heating vs DMSO (PISA); higher = thermal stabilisation; K562 cells, 10 uM, 30 min; active = over 0.2 and 3.5 SD of the protein, either way, in both replicates (recomputed)
[1] = compound: CS(=O)(=O)c1ccc(-c2cnc(N)c(C(=O)Nc3ccccc3)n2)cc1
Procedure, shortened: (§1)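 For each measurement, 10 μM compound was applied for 30 min to K562 cells at 2×10^6 cells/mL. Aliquots were heated for 3 min across 48°C-58°C, pooled, and extracted in PBS with 0.5% NP-40 at 4°C; the supernatant after 21,000xg for 90 min was soluble protein. This was quantified by TMTpro 16plex LC-MS/MS with channel sums equalised, and thermal stability was reported relative to control samples from duplicates, on a log2 fold-change scale.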

crizotinib = compound: C[C@@H](Oc1cc(-c2cnn(C3CCNCC3)c2)cnc1N)c1c(Cl)ccc(F)c1Cl [crizotinib]
Procedure, shortened: as §1

[2] = compound: C[C@@H]1COCCN1C2=NC(=NC(=C2)C3(CC3)S(=O)(=O)C)C4=C5C=CNC5=CC=C4
Procedure, shortened: as §1

[3] = compound: C[C@H](C1=CC=C(C=C1)C(=O)NC2=C3C=CNC3=NC=C2)N
Procedure, shortened: as §1

duvelisib = compound: C[C@H](Nc1ncnc2nc[nH]c12)c1cc2cccc(Cl)c2c(=O)n1-c1ccccc1 [duvelisib]
Procedure, shortened: as §1

[4] = compound: Cc1cc(SCc2sc(-c3ccc(C(F)(F)F)cc3)nc2C)ccc1OCC(=O)O
Procedure, shortened: as §1

doramapimod = compound: Cc1ccc(-n2nc(C(C)(C)C)cc2NC(=O)Nc2ccc(OCCN3CCOCC3)c3ccccc23)cc1 [doramapimod]
Procedure, shortened: as §1

ispinesib = compound: Cc1ccc(C(=O)N(CCCN)[C@@H](c2nc3cc(Cl)ccc3c(=O)n2Cc2ccccc2)C(C)C)cc1 [ispinesib]
Procedure, shortened: as §1

bafetinib = compound: Cc1ccc(NC(=O)c2ccc(CN3CC[C@H](N(C)C)C3)c(C(F)(F)F)c2)cc1Nc1nccc(-c2cncnc2)n1 [bafetinib]
Procedure, shortened: as §1

nilotinib = compound: Cc1cn(-c2cc(NC(=O)c3ccc(C)c(Nc4nccc(-c5cccnc5)n4)c3)cc(C(F)(F)F)c2)cn1 [nilotinib]
Procedure, shortened: as §1

[5] = compound: Cc1nc(Nc2n[nH]c3c2CN(C(=O)N[C@H](CN(C)C)c2ccccc2)C3(C)C)c2sccc2n1
Procedure, shortened: as §1

dasatinib = compound: Cc1nc(Nc2ncc(C(=O)Nc3c(C)cccc3Cl)s2)cc(N2CCN(CCO)CC2)n1 [dasatinib]
Procedure, shortened: as §1

[6] = compound: Cc1ncc(-c2ccnc(Nc3ccc(S(C)(=O)=O)cc3)n2)n1C(C)C
Procedure, shortened: as §1

[7] = compound: Cn1cc(-c2ccc3c(c2)CCN3C(=O)Cc2cccc(C(F)(F)F)c2)c2c(N)ncnc21
Procedure, shortened: as §1

[8] = compound: Cn1cc(-c2ccc3nnc(C(F)(F)c4ccc5ncccc5c4)n3n2)cn1
Procedure, shortened: as §1

tipifarnib = compound: Cn1cncc1[C@@](N)(c1ccc(Cl)cc1)c1ccc2c(c1)c(-c1cccc(Cl)c1)cc(=O)n2C [tipifarnib]
Procedure, shortened: as §1

mubritinib = compound: FC(F)(F)c1ccc(/C=C/c2nc(COc3ccc(CCCCn4ccnn4)cc3)co2)cc1 [mubritinib]
Procedure, shortened: as §1

gandotinib = compound: Cc1cc(Nc2cc(CN3CCOCC3)c3nc(C)c(Cc4ccc(Cl)cc4F)n3n2)n[nH]1 [gandotinib]
Procedure, shortened: as §1

tozasertib = compound: Cc1cc(Nc2cc(N3CCN(C)CC3)nc(Sc3ccc(NC(=O)C4CC4)cc3)n2)n[nH]1 [tozasertib]
Procedure, shortened: as §1

[9] = compound: Cc1cccc(CC(=O)N2CCc3c2ccc(-c2cn(C)c4ncnc(N)c24)c3F)n1
Procedure, shortened: as §1

Chain of UniProt Q9NQX7 (Q9NQX7 whole entry, looked up): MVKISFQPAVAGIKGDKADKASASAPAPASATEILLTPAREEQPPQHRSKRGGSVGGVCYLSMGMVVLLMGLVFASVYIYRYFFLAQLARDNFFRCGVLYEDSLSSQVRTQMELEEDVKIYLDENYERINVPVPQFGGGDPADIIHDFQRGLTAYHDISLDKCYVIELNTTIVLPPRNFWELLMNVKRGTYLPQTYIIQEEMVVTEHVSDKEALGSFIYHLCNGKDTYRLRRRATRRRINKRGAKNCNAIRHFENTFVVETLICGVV
Chain of UniProt O95819 (O95819 whole entry, looked up): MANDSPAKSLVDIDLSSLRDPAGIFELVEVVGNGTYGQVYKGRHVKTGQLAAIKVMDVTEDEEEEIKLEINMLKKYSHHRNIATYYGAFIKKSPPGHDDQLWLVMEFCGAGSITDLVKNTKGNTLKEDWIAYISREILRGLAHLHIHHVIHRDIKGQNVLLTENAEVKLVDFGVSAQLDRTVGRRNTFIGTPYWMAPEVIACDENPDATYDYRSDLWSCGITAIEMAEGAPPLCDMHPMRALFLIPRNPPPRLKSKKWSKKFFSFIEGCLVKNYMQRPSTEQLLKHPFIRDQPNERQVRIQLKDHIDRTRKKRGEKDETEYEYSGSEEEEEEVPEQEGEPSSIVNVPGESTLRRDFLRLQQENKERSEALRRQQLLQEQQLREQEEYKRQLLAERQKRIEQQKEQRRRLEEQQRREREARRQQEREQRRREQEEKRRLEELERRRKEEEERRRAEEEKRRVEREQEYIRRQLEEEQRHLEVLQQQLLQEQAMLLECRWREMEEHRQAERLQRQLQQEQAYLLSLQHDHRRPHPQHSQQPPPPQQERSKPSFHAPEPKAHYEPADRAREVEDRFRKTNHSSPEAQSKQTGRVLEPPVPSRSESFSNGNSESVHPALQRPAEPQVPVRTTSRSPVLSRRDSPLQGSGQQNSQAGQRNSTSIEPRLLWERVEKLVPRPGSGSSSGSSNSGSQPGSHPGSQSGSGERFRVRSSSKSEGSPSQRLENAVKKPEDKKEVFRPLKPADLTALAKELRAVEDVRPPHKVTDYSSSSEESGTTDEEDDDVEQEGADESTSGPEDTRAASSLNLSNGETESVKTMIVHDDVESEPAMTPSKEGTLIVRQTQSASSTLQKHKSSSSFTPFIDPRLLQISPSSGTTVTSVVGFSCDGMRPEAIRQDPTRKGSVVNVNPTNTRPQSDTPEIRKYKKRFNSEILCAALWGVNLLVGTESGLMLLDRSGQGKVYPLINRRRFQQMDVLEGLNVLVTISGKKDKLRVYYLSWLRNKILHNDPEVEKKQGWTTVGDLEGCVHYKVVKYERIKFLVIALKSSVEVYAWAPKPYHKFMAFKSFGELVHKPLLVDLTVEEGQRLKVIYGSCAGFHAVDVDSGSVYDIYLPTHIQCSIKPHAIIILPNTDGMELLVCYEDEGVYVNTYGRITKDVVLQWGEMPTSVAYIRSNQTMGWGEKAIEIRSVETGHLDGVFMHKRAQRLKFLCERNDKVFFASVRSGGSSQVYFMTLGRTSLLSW
Chain of UniProt Q6UWB1 (Q6UWB1 whole entry, looked up): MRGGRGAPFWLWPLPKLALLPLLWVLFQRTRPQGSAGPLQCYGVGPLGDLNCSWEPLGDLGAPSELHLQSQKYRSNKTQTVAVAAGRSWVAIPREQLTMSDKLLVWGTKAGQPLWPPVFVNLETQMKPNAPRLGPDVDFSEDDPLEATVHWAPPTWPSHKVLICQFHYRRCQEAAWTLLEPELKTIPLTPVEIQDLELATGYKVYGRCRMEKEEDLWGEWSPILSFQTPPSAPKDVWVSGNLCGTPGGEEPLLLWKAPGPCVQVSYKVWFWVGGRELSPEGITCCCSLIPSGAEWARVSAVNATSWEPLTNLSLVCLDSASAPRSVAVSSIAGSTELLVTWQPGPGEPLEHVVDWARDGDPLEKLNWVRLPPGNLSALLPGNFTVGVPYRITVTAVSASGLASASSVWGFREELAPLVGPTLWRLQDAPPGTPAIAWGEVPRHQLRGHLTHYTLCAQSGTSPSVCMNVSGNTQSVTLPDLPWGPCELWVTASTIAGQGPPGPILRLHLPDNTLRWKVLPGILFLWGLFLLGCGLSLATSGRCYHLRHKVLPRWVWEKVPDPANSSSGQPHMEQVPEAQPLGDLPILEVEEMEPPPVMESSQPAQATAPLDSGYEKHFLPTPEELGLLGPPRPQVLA
Chain of UniProt Q93074 (Q93074 whole entry, looked up): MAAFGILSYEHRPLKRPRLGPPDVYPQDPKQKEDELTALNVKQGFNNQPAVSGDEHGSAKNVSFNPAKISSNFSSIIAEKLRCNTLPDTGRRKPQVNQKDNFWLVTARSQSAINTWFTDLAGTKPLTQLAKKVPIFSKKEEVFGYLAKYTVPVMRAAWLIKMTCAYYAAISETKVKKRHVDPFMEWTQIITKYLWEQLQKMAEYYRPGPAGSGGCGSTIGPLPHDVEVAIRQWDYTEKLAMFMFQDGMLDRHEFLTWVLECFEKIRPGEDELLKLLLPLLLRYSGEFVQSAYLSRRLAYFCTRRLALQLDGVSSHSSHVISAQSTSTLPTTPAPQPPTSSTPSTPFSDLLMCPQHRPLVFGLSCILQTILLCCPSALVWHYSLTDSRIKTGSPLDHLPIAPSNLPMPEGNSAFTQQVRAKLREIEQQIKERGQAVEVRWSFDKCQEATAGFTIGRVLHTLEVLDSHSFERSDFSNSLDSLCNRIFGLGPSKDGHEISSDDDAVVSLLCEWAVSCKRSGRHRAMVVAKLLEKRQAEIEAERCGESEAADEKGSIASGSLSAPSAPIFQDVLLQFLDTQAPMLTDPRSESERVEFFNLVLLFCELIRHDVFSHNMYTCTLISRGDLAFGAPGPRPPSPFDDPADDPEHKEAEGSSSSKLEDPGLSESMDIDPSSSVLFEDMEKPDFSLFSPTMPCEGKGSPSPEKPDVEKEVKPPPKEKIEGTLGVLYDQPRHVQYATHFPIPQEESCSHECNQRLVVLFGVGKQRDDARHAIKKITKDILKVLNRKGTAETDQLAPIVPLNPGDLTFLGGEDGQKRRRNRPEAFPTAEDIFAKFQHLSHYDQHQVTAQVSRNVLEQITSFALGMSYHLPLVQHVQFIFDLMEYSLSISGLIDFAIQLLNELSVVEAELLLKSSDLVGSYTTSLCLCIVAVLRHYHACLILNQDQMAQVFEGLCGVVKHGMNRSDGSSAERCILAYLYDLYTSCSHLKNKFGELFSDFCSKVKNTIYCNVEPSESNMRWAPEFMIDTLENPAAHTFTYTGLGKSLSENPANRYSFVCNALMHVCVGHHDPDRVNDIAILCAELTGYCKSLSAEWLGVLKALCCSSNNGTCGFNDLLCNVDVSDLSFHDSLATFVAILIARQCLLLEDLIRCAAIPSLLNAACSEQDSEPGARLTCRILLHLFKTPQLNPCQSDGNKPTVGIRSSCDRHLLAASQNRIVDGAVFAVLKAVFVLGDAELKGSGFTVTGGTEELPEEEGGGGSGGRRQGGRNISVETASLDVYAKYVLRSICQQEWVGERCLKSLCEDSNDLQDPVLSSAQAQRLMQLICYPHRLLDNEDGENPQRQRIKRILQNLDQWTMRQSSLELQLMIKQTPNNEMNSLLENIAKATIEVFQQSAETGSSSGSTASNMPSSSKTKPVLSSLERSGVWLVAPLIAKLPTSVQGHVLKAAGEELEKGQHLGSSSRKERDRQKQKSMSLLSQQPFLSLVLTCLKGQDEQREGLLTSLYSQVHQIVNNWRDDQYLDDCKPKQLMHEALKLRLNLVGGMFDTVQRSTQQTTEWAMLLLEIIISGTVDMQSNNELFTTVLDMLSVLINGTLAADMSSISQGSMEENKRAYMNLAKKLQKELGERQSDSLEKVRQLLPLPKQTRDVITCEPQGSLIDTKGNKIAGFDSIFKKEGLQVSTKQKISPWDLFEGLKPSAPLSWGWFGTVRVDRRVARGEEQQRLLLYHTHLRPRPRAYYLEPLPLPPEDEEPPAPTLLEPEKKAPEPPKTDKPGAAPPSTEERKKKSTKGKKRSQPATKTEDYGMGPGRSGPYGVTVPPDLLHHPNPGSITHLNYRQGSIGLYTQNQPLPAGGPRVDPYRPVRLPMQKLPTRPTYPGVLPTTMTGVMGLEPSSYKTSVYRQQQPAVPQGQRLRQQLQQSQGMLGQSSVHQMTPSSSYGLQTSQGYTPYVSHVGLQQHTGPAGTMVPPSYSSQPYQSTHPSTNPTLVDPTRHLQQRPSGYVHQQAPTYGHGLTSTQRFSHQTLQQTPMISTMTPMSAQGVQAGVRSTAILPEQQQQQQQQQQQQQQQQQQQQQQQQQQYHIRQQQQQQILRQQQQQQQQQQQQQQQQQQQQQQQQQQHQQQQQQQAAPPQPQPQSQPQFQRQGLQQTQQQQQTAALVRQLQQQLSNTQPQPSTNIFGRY
Chain of UniProt P17936 (P17936 whole entry, looked up): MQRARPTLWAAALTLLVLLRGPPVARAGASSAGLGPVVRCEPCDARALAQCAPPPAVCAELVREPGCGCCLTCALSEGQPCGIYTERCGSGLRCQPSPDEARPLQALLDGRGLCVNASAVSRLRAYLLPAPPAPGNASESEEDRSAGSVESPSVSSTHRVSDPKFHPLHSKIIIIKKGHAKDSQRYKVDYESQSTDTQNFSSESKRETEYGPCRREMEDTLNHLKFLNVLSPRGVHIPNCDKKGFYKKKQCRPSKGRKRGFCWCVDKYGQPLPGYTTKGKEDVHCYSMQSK
Chain of UniProt O00214 (O00214 whole entry, looked up): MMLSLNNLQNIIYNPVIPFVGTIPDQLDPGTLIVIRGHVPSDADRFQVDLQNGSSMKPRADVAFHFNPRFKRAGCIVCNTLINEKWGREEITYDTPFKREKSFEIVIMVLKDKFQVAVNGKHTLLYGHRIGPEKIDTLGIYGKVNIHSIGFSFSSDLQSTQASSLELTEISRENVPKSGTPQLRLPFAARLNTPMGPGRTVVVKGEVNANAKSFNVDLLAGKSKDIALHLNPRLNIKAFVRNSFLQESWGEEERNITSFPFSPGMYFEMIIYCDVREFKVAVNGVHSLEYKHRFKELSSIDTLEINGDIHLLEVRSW

Target	log2 fold change [1]	log2 fold change (crizotinib)	log2 fold change [2]	log2 fold change [3]	log2 fold change (duvelisib)	log2 fold change [4]	log2 fold change (doramapimod)	log2 fold change (ispinesib)	log2 fold change (bafetinib)	log2 fold change (nilotinib)	log2 fold change [5]	log2 fold change (dasatinib)	log2 fold change [6]	log2 fold change [7]	log2 fold change [8]	log2 fold change (tipifarnib)	log2 fold change (mubritinib)	log2 fold change (gandotinib)	log2 fold change (tozasertib)	log2 fold change [9]
MED8 isoform 2 (UniProt Q96G25)	0.021	0.037	-0.049	-0.077	0.029	-0.079	-0.031	0.012	-0.026	0.016	-0.015	0.034	-0.171	-0.086	0.013	0.012	-0.059	–	–	–
IGFBP3 isoform 2 (UniProt P17936)	-0.097	-0.176	-0.063	-0.149	0.068	0.027	-0.243	–	–	–	–	-0.001	–	0.106	–	-0.087	–	-0.545	-0.092	0.043
ILRUN (UniProt Q9H6K1)	-0.033	0.115	0.028	-0.038	0.021	0.029	0.005	0.032	-0.05	-0.01	-0.086	-0.08	0.258 (active)	-0.013	-0.039	-0.023	0.029	–	-0.087	–
ITM2C (UniProt Q9NQX7)	0.117	–	0.239	0.137	-0.034	0.011	–	0.051	-0.064	0.099	-0.018	0.024	0.127	0.09	0.038	0.039	–	0.083	–	-0.127
MAPK12 (UniProt P53778)	-0.005	–	0.105	-0.106	-0.005	0.01	–	-0.036	-0.037	-0.054	-0.254	-0.079	-0.035	0.34 (active)	-0.077	-0.007	0.061	0.037	0.099	0.008
MED12 isoform 2 (UniProt Q93074)	-0.088	-0.088	0.207	–	0.068	0.048	0.095	-0.117	-0.112	-0.038	0.068	-0.24	-0.058	–	0.003	-0.071	-0.103	-0.009	0.012	0.044
LSR (UniProt M0QZL9)	-0.03	–	0.118	–	–	–	–	–	–	–	–	–	–	–	–	–	–	–	–	–
MCM10 (UniProt Q7L590)	-0.171	-0.015	-0.102	–	–	–	-0.01	–	0.182	0.046	-0.001	–	-0.008	–	–	-0.155	0.09	0.092	0.144	-0.044
MED7 (UniProt O43513)	-0.03	0.11	-0.031	-0.081	-0.046	0.049	-0.199	0.017	0.191	-0.029	-0.041	-0.063	0.094	-0.05	0.069	0.271	–	–	0.004	–
INTS5 (UniProt Q6P9B9)	0.029	-0.013	0.058	–	0.047	0.008	0.006	0.025	-0.035	0.146	-0.08	-0.11	0.167	–	-0.003	-0.145	0.23	–	0.076	–
MED25 isoform 3 (UniProt Q71SY5)	0.061	0.021	–	0	0.061	0.162	0.085	-0.018	0.09	-0.013	0.003	-0.049	-0.09	-0.071	0.076	0.054	-0.308	0.19	0.136	0.217
LGALS8 isoform 2 (UniProt O00214)	-0.002	-0.023	-0.255	0.323	-0.223	0.204	0.146	–	0.107	–	–	0.013	–	-0.253	–	–	-0.186	-0.144	0.016	0.079
LYN isoform 2 (UniProt P07948)	-0.791 (active)	-0.211	-0.281	-0.294	–	–	0.159	–	–	-0.001	-0.418	–	-0.006	0	–	0.075	–	–	–	–
MAGED1 isoform 2 (UniProt Q9Y5V3)	-0.012	–	0.096	0.205	0.05	-0.008	–	–	–	-0.035	-0.008	0.057	-0.082	0.111	–	-0.104	–	–	–	–
IL10RB (UniProt Q08334)	0.004	0.009	-0.031	–	0.018	0.089	-0.007	–	-0.079	0.026	0.151	0.068	0.105	–	–	0.126	–	-0.238	-0.122	-0.031
IP6K1 (UniProt Q92551)	0.129	–	-0.072	0.295	0.065	0.23	–	-0.437	0.02	–	–	-0.361	–	0.024	0.116	-0.038	0.137	-0.145	-0.027	0.033
MAP4K4 isoform 3 (UniProt O95819)	-0.058	–	0.002	-0.055	0.091	0.017	-0.156	-0.05	-0.068	-0.038	-0.094	-0.162	-0.09	-0.024	0.038	-0.027	0.021	0.311	-0.169	0.029
IL27RA (UniProt Q6UWB1)	-0.031	0.029	0.539 (active)	-0.121	0.244	-0.109	0.211	0.043	-0.098	0.086	-0.06	0.055	-0.006	-0.039	-0.109	0.159	0.005	–	-0.039	–
KLHL18 (UniProt O94889)	0.092	–	0.078	-0.084	0.049	0.02	–	0.028	0.027	0.005	-0.021	-0.187	0.025	0.061	-0.027	0.044	-0.017	-0.561 (active)	-0.108	-0.252
